# Records with an inconclusive call do not appear. A call without a number means that no potency is given here. The source made the active and inactive calls. The call rests on the fitted dose curve; in most records, active means well fitted curve in the direction sought with a large enough effect; inconclusive means small, poorly fitted or top-dose-only effect, or another doubt; inactive means no such curve, though single readings can be large; an effect the other way counts as inactive or inconclusive.
# Tests used:
# [1] = Quantitative high throughput screen for delayed death inhibitors of the malarial parasite plastid, 96 hour incubation (AID 488745); further: nearly all actives have a fitted effect of over 70% in size; further: potency means the concentration at half of the fitted maximal effect
# Method in brief: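 Luciferase-expressing P. falciparum, infected RBCs 2% Hct/0.1% parasitemia (final); 96 h cpd exposure, 37 C, 5% CO2; RPMI 1640 + 0.5% Albumax, bicarbonate, gentamycin. Readout: luminescence loss = growth inhibition.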
# [2] = Quantitative high throughput screen for delayed death inhibitors of the malarial parasite plastid, 48 hour incubation (AID 488752); further: nearly all actives have a fitted effect of over 65% in size; further: potency means the concentration at half of the fitted maximal effect
# Method in brief: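 Luciferase-expressing P. falciparum in RBCs, 2% Hct, 0.1% parasitemia final; RPMI 1640 + 0.5% Albumax; 48 h, 37 C, 5% CO2; luminescence readout, signal drop = growth inhibition.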
# [3] = molecular target: Thioredoxin reductase 1, cytoplasmic (Rattus norvegicus) (UniProt O89049); test: qHTS Assay for Substrates of Mammalian Selenoprotein Thioredoxin Reductase 1 (TrxR1) (AID 488772);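 further: series mostly up to about 57 µM; a drop in NADPH fluorescence below the no-compound background marks a TrxR1 substrate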
# Method in brief: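 In this dual-purpose format, potential substrates are identified from the first fluorescence read after selenite addition, not from the 8-minute delta. Rat enzyme is preincubated with NADPH and then with compound at ~22 deg C.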
# [4] = molecular target: Thioredoxin reductase 1, cytoplasmic (Rattus norvegicus) (UniProt O89049); test: qHTS Assay for Inhibitors of Mammalian Selenoprotein Thioredoxin Reductase 1 (TrxR1) (AID 488773);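 further: drop in NADPH fluorescence over an 8 min run after selenite addition; series mostly up to about 57 µM; nearly all actives have a fitted effect of over 40% in size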
# Method in brief: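 Inhibition is scored from the loss of NADPH fluorescence between first and last reads of an 8-min kinetic run. Selenite (400 uM) was the substrate, added after 15 min compound preincubation at room temperature.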
# [5] = molecular target: Flap endonuclease 1 (Homo sapiens) (UniProt P39748); test: qHTS Validation Assay for the Inhibitors of Human Flap endonuclease 1 (FEN1) (AID 488816)
# Method in brief: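 Enzyme reagent 10 nM; cpds pinned; 15 min RT preinc.; substrate 50 nM final; reads t=0 and 15 min; no-enzyme buffer wells as neg. control; normalized data, 4-parameter Hill fit.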
# [6] = molecular target: M-phase phosphoprotein 8 (Homo sapiens) (UniProt Q99549); test: qHTS Validation Assay for Inhibitors for MPP8 Chromodomain Interactions with Methylated Histone Tails (AID 488949); further: nearly all actives have a fitted effect of over 55% in size; further: potency means the concentration at half of the fitted maximal effect
# Method in brief: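 AlphaScreen proximity signal from streptavidin donor and Ni-chelate acceptor beads (10 ug/mL each) reported binding of MPP8 to trimethyl-K9 H3(1-18) peptide, both at 50 nM. The complex formed 30 min before a 30 min compound exposure at room temperature, in PBS pH 7.4.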
# [7] = molecular target: Chromobox protein homolog 1 (Homo sapiens) (UniProt P83916); test: qHTS Validation Assay for Inhibitors of HP1-beta Chromodomain Interactions with Methylated Histone Tails (AID 488953); further: nearly all actives have a fitted effect of over 50% in size; further: potency means the concentration at half of the fitted maximal effect
# Method in brief: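 AlphaScreen proximity readout: streptavidin donor and Ni-chelate acceptor beads, 10 ug/mL final, 30 min dark, RT. Complex of 50 nM HP1-beta and 50 nM b-H3(1-18)K9me3 formed 30 min, then compound-treated 30 min; PBS pH 7.4/0.01% Tween-20.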
# [8] = molecular target: Methanococcus maripaludis chaperonin (MmCpn) (UniProt Q6LX38); test: High-Throughput Screening for Modulators of Cytosolic Chaperonin Activity: MmCpn Primary Screen (AID 488978);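 further: 50 nM MmCpn enzyme hydrolysing 30 µM ATP at 37 °C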
# Method in brief: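 ATPase activity of 50 nM MmCpn was assayed with 30 uM ATP, 10 minutes at 37C, after a 5 min compound preincubation at room temperature. ADP production was read as HTRF emission at 590 and 665 nm.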
# [9] = molecular target: Transient receptor potential cation channel subfamily V member 1 (Homo sapiens) (UniProt Q8NER1); test: HTS Assay for Compounds that Act as Enhancers of the Vanilloid Receptor 1 (AID 488979)
# Method in brief: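 TRPV1 cells loaded with Fluo-8 calcium dye; compound added and Ca2+ signal (ex 480/em 520 nm) followed 3 min, then capsaicin at EC20 added and read 2 more min to detect enhancement.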
# [10] = molecular target: Thyrotropin receptor (Homo sapiens) (UniProt P16473); test: qHTS Assay for Antagonists of the Thyroid Stimulating Hormone Receptor (AID 488980); further: series mostly up to about 58 µM
# Method in brief: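 Inhibition of cAMP raised by EC80 TSH (4 nM final) was read by HTRF, with lysate cAMP competing against cAMP-d2 for cryptate antibody after 30 min at room temperature. The cells were transfected HEK293 held in phosphodiesterase inhibitor RO 20-1724 at 70 uM.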
# Sequence of Flap endonuclease 1 (Homo sapiens) (P39748 whole entry, looked up): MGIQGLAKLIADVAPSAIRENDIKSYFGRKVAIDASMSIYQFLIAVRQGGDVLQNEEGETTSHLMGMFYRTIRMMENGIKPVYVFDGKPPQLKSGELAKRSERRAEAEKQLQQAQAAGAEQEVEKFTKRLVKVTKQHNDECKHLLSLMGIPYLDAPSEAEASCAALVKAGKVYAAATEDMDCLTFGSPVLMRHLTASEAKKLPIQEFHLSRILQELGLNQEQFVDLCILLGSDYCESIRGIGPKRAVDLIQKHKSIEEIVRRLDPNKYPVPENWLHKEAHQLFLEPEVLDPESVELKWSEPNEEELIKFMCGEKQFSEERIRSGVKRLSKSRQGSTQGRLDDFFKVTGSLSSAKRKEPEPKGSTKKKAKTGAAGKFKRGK
# Sequence of Methanococcus maripaludis chaperonin (MmCpn) (Q6LX38 1-543): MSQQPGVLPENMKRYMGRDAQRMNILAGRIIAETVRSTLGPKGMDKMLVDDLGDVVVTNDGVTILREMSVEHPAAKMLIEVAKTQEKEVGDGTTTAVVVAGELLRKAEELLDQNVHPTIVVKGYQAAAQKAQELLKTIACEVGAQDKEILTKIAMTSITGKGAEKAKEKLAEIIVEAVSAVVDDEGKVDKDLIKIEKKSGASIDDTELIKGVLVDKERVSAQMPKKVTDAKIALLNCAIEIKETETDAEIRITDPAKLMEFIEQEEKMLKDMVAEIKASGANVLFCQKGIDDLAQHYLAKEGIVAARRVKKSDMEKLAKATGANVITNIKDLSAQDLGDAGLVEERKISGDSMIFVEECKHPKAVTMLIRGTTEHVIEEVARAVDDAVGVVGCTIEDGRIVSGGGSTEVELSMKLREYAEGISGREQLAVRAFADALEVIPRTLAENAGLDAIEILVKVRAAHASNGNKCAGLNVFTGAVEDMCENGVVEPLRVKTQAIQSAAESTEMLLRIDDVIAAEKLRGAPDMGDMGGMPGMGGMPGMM
# Sequence of M-phase phosphoprotein 8 (Homo sapiens) (Q99549 whole entry, looked up): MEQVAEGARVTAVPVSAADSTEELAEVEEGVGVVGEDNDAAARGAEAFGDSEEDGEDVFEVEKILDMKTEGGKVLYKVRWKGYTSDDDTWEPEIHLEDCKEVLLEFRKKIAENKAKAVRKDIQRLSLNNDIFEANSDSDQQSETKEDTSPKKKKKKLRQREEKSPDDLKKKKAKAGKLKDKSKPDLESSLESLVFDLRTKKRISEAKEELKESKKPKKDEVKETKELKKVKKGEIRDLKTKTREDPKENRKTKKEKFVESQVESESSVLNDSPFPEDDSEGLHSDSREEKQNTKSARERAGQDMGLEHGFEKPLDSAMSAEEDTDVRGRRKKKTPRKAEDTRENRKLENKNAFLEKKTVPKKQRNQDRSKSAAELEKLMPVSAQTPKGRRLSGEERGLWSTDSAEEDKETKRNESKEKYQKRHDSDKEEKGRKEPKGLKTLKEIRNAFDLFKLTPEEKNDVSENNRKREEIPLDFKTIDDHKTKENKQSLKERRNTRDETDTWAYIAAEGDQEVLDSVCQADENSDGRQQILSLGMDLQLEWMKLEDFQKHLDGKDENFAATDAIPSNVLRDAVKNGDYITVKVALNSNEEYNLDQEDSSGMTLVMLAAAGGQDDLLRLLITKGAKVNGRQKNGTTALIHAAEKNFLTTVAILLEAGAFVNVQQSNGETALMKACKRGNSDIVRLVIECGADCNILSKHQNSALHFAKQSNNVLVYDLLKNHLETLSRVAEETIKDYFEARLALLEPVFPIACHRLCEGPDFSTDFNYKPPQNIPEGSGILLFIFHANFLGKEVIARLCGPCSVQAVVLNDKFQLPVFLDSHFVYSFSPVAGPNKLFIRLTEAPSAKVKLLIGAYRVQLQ
# Sequence of Transient receptor potential cation channel subfamily V member 1 (Homo sapiens) (Q8NER1 whole entry, looked up): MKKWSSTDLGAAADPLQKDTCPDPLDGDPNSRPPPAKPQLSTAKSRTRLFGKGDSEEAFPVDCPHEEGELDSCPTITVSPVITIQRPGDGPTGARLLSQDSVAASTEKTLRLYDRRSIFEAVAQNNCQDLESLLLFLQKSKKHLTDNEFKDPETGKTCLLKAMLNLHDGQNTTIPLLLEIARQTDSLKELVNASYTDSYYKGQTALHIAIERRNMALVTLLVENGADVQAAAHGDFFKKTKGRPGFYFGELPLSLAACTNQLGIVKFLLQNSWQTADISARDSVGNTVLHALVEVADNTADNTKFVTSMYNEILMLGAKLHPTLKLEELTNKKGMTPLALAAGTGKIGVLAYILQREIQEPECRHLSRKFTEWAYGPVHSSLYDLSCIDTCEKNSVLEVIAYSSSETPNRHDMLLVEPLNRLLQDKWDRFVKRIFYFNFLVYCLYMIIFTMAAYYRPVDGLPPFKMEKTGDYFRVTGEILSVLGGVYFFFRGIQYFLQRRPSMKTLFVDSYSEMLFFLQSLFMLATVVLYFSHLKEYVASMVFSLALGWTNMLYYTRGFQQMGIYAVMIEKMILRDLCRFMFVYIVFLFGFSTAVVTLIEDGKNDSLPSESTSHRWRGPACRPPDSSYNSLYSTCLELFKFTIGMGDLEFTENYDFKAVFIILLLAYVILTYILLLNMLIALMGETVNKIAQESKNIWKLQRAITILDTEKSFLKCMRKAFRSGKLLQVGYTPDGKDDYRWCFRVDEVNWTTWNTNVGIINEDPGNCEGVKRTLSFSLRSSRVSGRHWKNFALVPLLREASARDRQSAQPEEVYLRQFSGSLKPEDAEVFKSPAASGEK
# Sequence of Thyrotropin receptor (Homo sapiens) (P16473 whole entry, looked up): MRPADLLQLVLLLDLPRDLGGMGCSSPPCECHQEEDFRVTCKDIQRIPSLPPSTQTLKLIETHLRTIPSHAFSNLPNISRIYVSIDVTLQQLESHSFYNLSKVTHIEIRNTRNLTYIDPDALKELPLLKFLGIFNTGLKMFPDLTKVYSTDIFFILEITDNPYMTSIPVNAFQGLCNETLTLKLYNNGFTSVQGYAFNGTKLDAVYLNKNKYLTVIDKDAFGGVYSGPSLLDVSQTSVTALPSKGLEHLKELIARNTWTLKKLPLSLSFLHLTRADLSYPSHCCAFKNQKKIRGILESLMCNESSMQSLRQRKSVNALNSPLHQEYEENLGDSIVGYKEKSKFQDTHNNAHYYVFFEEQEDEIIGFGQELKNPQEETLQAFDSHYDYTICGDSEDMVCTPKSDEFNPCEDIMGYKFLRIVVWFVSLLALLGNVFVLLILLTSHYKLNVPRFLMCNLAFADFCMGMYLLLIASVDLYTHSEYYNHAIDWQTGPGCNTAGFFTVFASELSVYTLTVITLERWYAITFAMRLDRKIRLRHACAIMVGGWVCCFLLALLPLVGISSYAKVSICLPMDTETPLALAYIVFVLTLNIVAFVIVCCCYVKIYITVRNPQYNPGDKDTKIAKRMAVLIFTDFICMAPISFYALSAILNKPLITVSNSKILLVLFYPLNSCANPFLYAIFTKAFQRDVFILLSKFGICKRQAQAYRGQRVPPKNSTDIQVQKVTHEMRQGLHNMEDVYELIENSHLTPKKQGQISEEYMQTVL
# Sequence of Chromobox protein homolog 1 (Homo sapiens) (P83916 whole entry, looked up): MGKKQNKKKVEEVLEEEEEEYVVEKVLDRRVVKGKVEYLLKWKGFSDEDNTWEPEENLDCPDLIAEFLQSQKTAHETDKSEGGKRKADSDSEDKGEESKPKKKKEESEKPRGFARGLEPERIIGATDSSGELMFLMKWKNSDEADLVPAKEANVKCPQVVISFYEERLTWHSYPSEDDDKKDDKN
# Sequence of Thioredoxin reductase 1, cytoplasmic (Rattus norvegicus) (O89049 whole entry, looked up): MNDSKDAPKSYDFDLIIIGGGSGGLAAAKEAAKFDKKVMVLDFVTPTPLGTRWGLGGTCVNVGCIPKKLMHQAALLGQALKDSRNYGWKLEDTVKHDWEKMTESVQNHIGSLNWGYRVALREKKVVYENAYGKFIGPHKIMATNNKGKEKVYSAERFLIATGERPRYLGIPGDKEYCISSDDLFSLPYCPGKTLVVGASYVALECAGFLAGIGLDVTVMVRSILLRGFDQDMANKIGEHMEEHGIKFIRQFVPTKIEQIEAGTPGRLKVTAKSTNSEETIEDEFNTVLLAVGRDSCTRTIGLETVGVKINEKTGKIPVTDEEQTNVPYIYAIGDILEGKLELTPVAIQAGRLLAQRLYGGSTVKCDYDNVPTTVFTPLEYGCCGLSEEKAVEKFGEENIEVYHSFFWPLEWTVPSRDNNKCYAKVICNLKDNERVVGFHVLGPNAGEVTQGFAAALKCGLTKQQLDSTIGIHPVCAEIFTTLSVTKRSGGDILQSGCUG
Compound,Potency [1],Potency [2],outcome [3],outcome [4],outcome [5],Potency [6],Potency [7],outcome [8],outcome [9],outcome [10]
C=C(C)[C@H]1CN[C@H](C(=O)O)[C@H]1CC(=O)O,inactive,inactive,inactive,inactive,inactive,inactive,inactive,inactive,inactive,inactive
Cc1nnc(SCC2=C(C(=O)O)N3C(=O)[C@@H](NC(=O)Cn4cnnn4)[C@H]3SC2)s1,–,–,–,–,–,inactive,–,–,–,–
CC(NC(C)(C)C)C(=O)c1cccc(Cl)c1 (stereo not drawn),inactive,inactive,inactive,inactive,inactive,inactive,inactive,inactive,inactive,–
NCCc1ccc(O)cc1,inactive,inactive,inactive,inactive,inactive,inactive,inactive,inactive,inactive,inactive
CC(C)c1cccc(C(C)C)c1O,inactive,inactive,inactive,inactive,inactive,inactive,inactive,inactive,inactive,inactive
CCC1(c2ccc(N)cc2)CCC(=O)NC1=O (stereo not drawn),inactive,inactive,inactive,inactive,–,inactive,inactive,inactive,inactive,–
CN1C(=O)CCS(=O)(=O)C1c1ccc(Cl)cc1 (stereo not drawn),inactive,inactive,inactive,inactive,inactive,inactive,inactive,inactive,inactive,inactive
CC(C)N(CCC(C(N)=O)(c1ccccc1)c1ccccn1)C(C)C (stereo not drawn),inactive,inactive,inactive,inactive,inactive,inactive,inactive,inactive,inactive,inactive
O=c1[nH]oc2c1CCNC2,inactive,inactive,inactive,inactive,inactive,inactive,inactive,inactive,inactive,inactive
Cc1ncsc1CCCl,–,–,inactive,inactive,inactive,inactive,inactive,inactive,–,–
O=P1(N(CCCl)CCCl)NCCCO1 (stereo not drawn),inactive,inactive,inactive,inactive,inactive,inactive,0.006 µM (active),inactive,inactive,inactive
COc1ccc2c(c1OC)C(=O)O[C@H]2[C@@H]1c2cc3c(cc2CCN1C)OCO3,–,inactive,inactive,inactive,inactive,inactive,inactive,inactive,–,inactive
CN(C)C(=O)Oc1ccc[n+](C)c1,–,–,–,–,–,inactive,0.0067 µM (active),–,–,–
CC(=O)N1CCN(c2ccc(OC[C@H]3CO[C@](Cn4ccnc4)(c4ccc(Cl)cc4Cl)O3)cc2)CC1,11.7 µM (active),8.28 µM (active),–,–,inactive,39.8 µM (active),39.8 µM (active),–,–,–
CC(C)(C)NCC(O)c1ccccc1Cl (stereo not drawn),inactive,inactive,inactive,inactive,inactive,inactive,inactive,inactive,inactive,inactive
CCCCC/C=C\C/C=C\C/C=C\C/C=C\CCCC(=O)NCC(=O)O,inactive,inactive,inactive,–,inactive,inactive,44.7 µM (active),inactive,inactive,–
O=C(O)CCCc1ccc(N(CCCl)CCCl)cc1,inactive,inactive,inactive,–,inactive,inactive,inactive,inactive,inactive,inactive
CC[N+](CC)(CC)CCOc1cccc(OCC[N+](CC)(CC)CC)c1OCC[N+](CC)(CC)CC,–,–,–,–,–,13.4 µM (active),–,–,–,–
CN=C(NC#N)NCCSCc1nc[nH]c1C,–,–,–,–,–,inactive,–,–,–,–
O=C(CCCN1CCC2(CC1)C(=O)NCN2c1ccccc1)c1ccc(F)cc1,–,–,inactive,inactive,inactive,inactive,–,inactive,–,inactive
C[C@]12CCC(=O)C=C1CC[C@@H]1[C@@H]2CC[C@]2(C)C(=O)CC[C@@H]12,–,inactive,–,–,–,inactive,–,–,inactive,inactive

# From PubChem BioAssay (NCATS)
